Test results from PubChem BioAssay (NCATS).
Records with an inconclusive call do not appear. Where a call stands in place of a potency, no number is given. Calls of active or inactive are those of the source. The call rests on the fitted dose curve; in most records, active means well fitted curve in the direction sought with a large enough effect; inconclusive means small, poorly fitted or top-dose-only effect, or another doubt; inactive means no such curve, though single readings can be large; an effect the other way counts as inactive or inconclusive.

target: Luciferin 4-monooxygenase (Photinus pyralis) (UniProt P08659); assay: Biochemical firefly luciferase enzyme assay for NPC (AID 624030); further: potency means the concentration at half of the fitted maximal effect; conditions: purified P. pyralis luciferase, luminescence, 5 min; series mostly up to 58.6 µM
Summary of the method: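 Counter-screen for direct inhibition of the luciferase enzyme by approved-drug library compounds, run at 10 nM enzyme in 50 mM Tris acetate (final). Luminescence was read within 5 min of enzyme-buffer addition and normalized to PTC124 versus DMSO (0%).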
Further: nearly all actives have a fitted effect of over 70% in size.

| SMILES | Potency |
| --- | --- |
| O=C1CCc2ccc(OCCCCN3CCN(c4cccc(Cl)c4Cl)CC3)cc2N1 | inactive |
| CN(C)CCc1c[nH]c2ccc(Cn3cncn3)cc12 | inactive |
| NC(=O)Cc1cccc(C(=O)c2ccccc2)c1N | inactive |
| CC(C)Oc1ccc2c(=O)c(-c3ccccc3)coc2c1 | 2.03 µM (active) |
| CCCCCCCCOc1ccccc1C(=O)Nc1ccc(C(=O)OCC[N+](C)(CC)CC)cc1 | inactive |
| COc1cc(C(C)=O)ccc1OCCCN1CCC(c2noc3cc(F)ccc23)CC1 | inactive |
| NNc1nncc2ccccc12 | 0.0775 µM (active) |
| O=C(OC1C[C@H]2CC[C@@H](C1)[N+]21CCCC1)C(O)(c1ccccc1)c1ccccc1 (stereo not given in full) | inactive |
| CC(C)c1nc(CN(C)C(=O)N[C@H](C(=O)N[C@@H](Cc2ccccc2)C[C@H](O)[C@H](Cc2ccccc2)NC(=O)OCc2cncs2)C(C)C)cs1 | inactive |
| CN(C)C(=O)COC(=O)Cc1ccc(OC(=O)c2ccc(N=C(N)N)cc2)cc1 | inactive |
| COC(=O)N[C@H](C(=O)N[C@@H](Cc1ccccc1)[C@@H](O)CN(Cc1ccc(-c2ccccn2)cc1)NC(=O)[C@@H](NC(=O)OC)C(C)(C)C)C(C)(C)C | inactive |
| CCOc1cc(CC(=O)N[C@@H](CC(C)C)c2ccccc2N2CCCCC2)ccc1C(=O)O | inactive |
| CCN(CC)CCOc1ccc(Cc2ccccc2)cc1 | inactive |
| COc1cc(Nc2c(C#N)cnc3cc(OCCCN4CCN(C)CC4)c(OC)cc23)c(Cl)cc1Cl | inactive |
| Cc1nccn1CC1CCc2c(c3ccccc3n2C)C1=O (stereo not given) | inactive |
| Cc1nc(-c2ccc(OCC(C)C)c(C#N)c2)sc1C(=O)O | 0.0361 µM (active) |

| SMILES | Potency |
| --- | --- |
| C=CCc1cc(OC)c(O)c(C(=O)NCCO)c1 | inactive |
| c1cnc2cc3c(cc2n1)C1CNCC3C1 | inactive |
| Cc1ccc(Nc2nccc(N(C)c3ccc4c(C)n(C)nc4c3)n2)cc1S(N)(=O)=O | inactive |
| CC1=C(C(=O)O)N2C(=O)[C@@H](NC(=O)[C@H](N)C3=CCC=CC3)[C@H]2SC1 | inactive |
| Cc1nc2n(c(=O)c1CCN1CCC(c3noc4cc(F)ccc34)CC1)CCCC2 | inactive |
| COc1cc2c(N3CCN(C(=O)Nc4ccc(OC(C)C)cc4)CC3)ncnc2cc1OCCCN1CCCCC1 | inactive |
| O=C(NC(Cc1cc(=O)[nH]c2ccccc12)C(=O)O)c1ccc(Cl)cc1 (stereo not given) | inactive |
| Cc1c(OCC(F)(F)F)ccnc1CS(=O)c1nc2ccccc2[nH]1 (stereo not given) | inactive |
| COc1ccc2cc([C@H](C)C(=O)O)ccc2c1 | inactive |
| COc1cc2c(cc1OC)C1CC(=O)C(CC(C)C)CN1CC2 (stereo not given) | inactive |
| CC(C)[N+]1(C)[C@@H]2CC[C@H]1CC(OC(=O)C(CO)c1ccccc1)C2 (stereo not given in full) | inactive |
| Cc1ccc(NC(=O)c2ccc(CN3CCN(C)CC3)cc2)cc1Nc1nccc(-c2cccnc2)n1 | 12.8 µM (active) |
| Cn1c(NCCN(CCO)CCCc2ccc([N+](=O)[O-])cc2)cc(=O)n(C)c1=O | inactive |
| Cc1cccc(C)c1OCC(=O)N[C@@H](Cc1ccccc1)[C@@H](O)C[C@H](Cc1ccccc1)NC(=O)[C@H](C(C)C)N1CCCNC1=O | inactive |
| CCC1=C(C)CN(C(=O)NCCc2ccc(S(=O)(=O)NC(=O)NC3CCC(C)CC3)cc2)C1=O (stereo not given) | inactive |

system: not listed separately; assay: S16 Schwann cell viability assay (CellTiter-Glo assay) (AID 624031); conditions: S16 rat Schwann cells viability, 24 h; series mostly up to 57.5 µM;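 further: cellular ATP luminescence as a viability measure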
Summary of the method: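 Luminescent ATP read-out (CellTiter-Glo) after 24 h compound exposure of native S16 rat Schwann cells at 37 °C. Signals were normalized between cell-free wells and DMSO-treated cells, set as 0% activity.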

| SMILES | Potency |
| --- | --- |
| CN(C)CCc1c[nH]c2ccc(Cn3cncn3)cc12 | inactive |
| CCCCCCCCOc1ccccc1C(=O)Nc1ccc(C(=O)OCC[N+](C)(CC)CC)cc1 | inactive |
| NNc1nncc2ccccc12 | inactive |
| O=C(OC1C[C@H]2CC[C@@H](C1)[N+]21CCCC1)C(O)(c1ccccc1)c1ccccc1 (stereo not given in full) | inactive |
| CN(C)C(=O)COC(=O)Cc1ccc(OC(=O)c2ccc(N=C(N)N)cc2)cc1 | inactive |
| CCOc1cc(CC(=O)N[C@@H](CC(C)C)c2ccccc2N2CCCCC2)ccc1C(=O)O | inactive |
| CCN(CC)CCOc1ccc(Cc2ccccc2)cc1 | inactive |
| C=CCc1cc(OC)c(O)c(C(=O)NCCO)c1 | inactive |
| CC1(C)CCC(C)(C)c2cc(NC(=O)c3ccc(C(=O)O)cc3)ccc21 | inactive |
| O=C(NC(Cc1cc(=O)[nH]c2ccccc12)C(=O)O)c1ccc(Cl)cc1 (stereo not given) | inactive |
| Cc1c(OCC(F)(F)F)ccnc1CS(=O)c1nc2ccccc2[nH]1 (stereo not given) | inactive |
| COc1cc2c(cc1OC)C1CC(=O)C(CC(C)C)CN1CC2 (stereo not given) | inactive |
| C=C(c1ccc(C(=O)O)cc1)c1cc2c(cc1C)C(C)(C)CCC2(C)C | inactive |
| CCC1=C(C)CN(C(=O)NCCc2ccc(S(=O)(=O)NC(=O)NC3CCC(C)CC3)cc2)C1=O (stereo not given) | inactive |
